Laboratory results as given in PubChem BioAssay AID894 (National Center for Advancing Translational Sciences (NCATS), 2007).
The whole screen tested about 150,000 compounds, of which about 6,500 (4.3%) were called active. Another 12% or so got no clear call; they are omitted. The sample holds actives, similar compounds and a random draw of the others, so the mix is not that of the screen. Calls follow the shape of the dose curve; as a rule, active = well fitted inhibition curve with a large enough effect (not every such curve was filed as active); inconclusive = small, poorly fitted or top-dose-only effect, or another doubt; inactive = no such curve, though single readings can be large or run the other way.

Target: 15-hydroxyprostaglandin dehydrogenase [NAD(+)] (Homo sapiens) (UniProt P15428)
Sequence (P15428 whole entry, looked up): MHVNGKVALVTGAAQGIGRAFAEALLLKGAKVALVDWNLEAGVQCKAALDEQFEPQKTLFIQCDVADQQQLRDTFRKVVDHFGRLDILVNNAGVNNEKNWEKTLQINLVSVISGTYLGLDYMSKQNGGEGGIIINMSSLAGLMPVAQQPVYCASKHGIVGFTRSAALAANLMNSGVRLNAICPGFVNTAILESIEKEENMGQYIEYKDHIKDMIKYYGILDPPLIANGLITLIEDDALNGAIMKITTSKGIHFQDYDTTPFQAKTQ
Assay: qHTS Assay for Inhibitors of HPGD (15-Hydroxyprostaglandin Dehydrogenase)
Conditions: purified HPGD, NADH fluorescence kinetic, PGE2 substrate; activity change, negative = inhibition: stronger effect = lower value
In short: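 20 nM HPGD preincubated 15 min at room temperature with compound in 50 mM Tris-HCl pH 8, 0.01% Tween 20. Started with 1 mM NAD+ and 30 uM prostaglandin E2; NADH fluorescence (360/450 nm) read 5 times over 30-s intervals, last minus first.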
% is scaled to controls: 0 for no effect and ±100 for the full control effect; potency is read from the fitted curve at half-maximal effect.

Activity change, negative = inhibition, inactive:
S=C(NCc1ccc(Cl)cc1)NC1CCCCC1 -2.44%
Cc1nnc(SCC(=O)N2CCc3ccccc3C2)s1 -6.45%
CC(=O)Nc1ccc(/C(C)=N/NC(=O)CN(c2ccccc2Br)S(C)(=O)=O)cc1 -3.71%
CCN1C(=O)/C(=C\N2CCN(c3ccccc3)CC2)SC1=S -18.6%
Cc1ccc(C(=O)C(=S)N2CCOCC2)cc1 -3.51%
CCCc1cc(=O)n2[nH]c(SCc3ccccc3)nc2n1 -15.8%
Cc1ccc(C)c(OCC(=O)N2CCN(C(=O)c3ccco3)CC2)c1 1.99%
O=C(NCCCCCCNC(=O)NCc1ccco1)NCc1ccco1 -9.22%
Cn1c(NC(=O)c2ccc3c(c2)OCO3)cc(=O)n(C)c1=O -14.1%
CCCCC/C=C\CC1OC1CCCCCCCC(=O)O (centres undefined) -7.93%
CC1CN(C(=O)c2ccc3c(c2)OCO3)OC(c2ccccc2)O1 (centres undefined) -4.25%
O=C(NCc1cccs1)C(=O)NCC1OCCCN1S(=O)(=O)c1ccc(F)cc1 (centres undefined) -5.48%
C=CCOc1ccc(/C=N/n2cncn2)cc1OC -24.2%
Cc1cccc(NC(=O)CN2C(=O)CNC2=O)c1 -7.22%
CCOC(=O)c1ccc(N2C(=O)CC(Sc3nc(O)c(CC)c(=O)[nH]3)C2=O)cc1 (centres undefined) -10.7%
C[C@@]12CCC(=O)C=C1CC[C@H]1C2[C@@H](O)C[C@]2(C)[C@@H]1CC[C@@]2(O)C(=O)COC(=O)C1CCCC1 (some centres undefined) 2.72%
N#CC1=C(N)N(c2ccccc2)C2=C(C(=O)CCC2)C1c1ccccc1 (centres undefined) -8.89%
CCOC(=O)CN(Cc1ccc(OC)c(OC)c1)S(=O)(=O)c1ccc(OC)cc1 1.91%
O=C(NCc1ccco1)c1ccc(CS(=O)(=O)Cc2ccc(F)cc2)o1 2.28%
O=C(Nc1ccccc1)OCc1cc(-c2ccc(Cl)cc2)on1 -7.01%
N#C/C(C(=O)N1CCOCC1)=C1/SC(Cc2ccc(F)cc2)C(=O)N1c1ccccc1 (centres undefined) -13.3%
Cc1ccc(SCCC(=O)OCC(=O)Nc2ncc(Cl)cc2Cl)cc1 -8.54%
COC1=CCC2([N+](=O)[O-])CN(CC(=O)O)CC1([N+](=O)[O-])C2 (centres undefined) -5.2%
COc1ccc(-c2oc3cc(OC)ccc3c2C(=O)c2ccc(C#N)cc2)cc1 -8.41%
O=C(c1ccccc1)c1ccc(OC(=O)N2CCCC2)cc1 -20%
COC(=O)c1ccccc1NS(=O)(=O)c1ccc2[nH]c(=O)[nH]c2c1 -11.9%
Cc1cccc(N2C(=O)SC(N(CC(=O)O)c3cccc(C)c3)C2=O)c1 (centres undefined) -14.2%
CC(C)C1=CC2=CC[C@H]3[C@](C)(C(=O)O)CCC[C@]3(C)C2CC1 (some centres undefined) -6.95%
O=C(OCC(=O)c1c[nH]c2ccccc12)c1cccc(O)c1 -8.39%
CCN=C1S/C(=C\c2cc(Br)ccc2OCC(=O)OCC)C(=O)N1CC 51.2%
Cc1nn(-c2ccccc2)c2c1C(c1cccc([N+](=O)[O-])c1)N(c1ccccc1)C(=O)N2 (centres undefined) -6.84%
COCCNc1ncnc2ccc(-c3ccccc3CN(C)C)cc12 -8.98%
C[C@H]1Cc2c(COc3ccccc3)nc3c(c2CO1)CN(C(=O)NCc1ccco1)CC3 -1.13%
O=C(COC(=O)c1cc(-c2cccs2)nn1-c1ccccc1)Nc1cc([N+](=O)[O-])ccc1Cl -0.873%
CN(C)C(=O)c1ccc2c(c1)C1C3CCC(C3)C1C(c1ccccc1)N2 (centres undefined) -9.73%
CC(=O)c1c(N2CCN(c3ccc(F)cc3)CC2)nc(=S)n(-c2ccccc2)c1C -7.92%
COc1cc(/C=C/C(=O)N2c3ccccc3Sc3ccc(C(F)(F)F)cc32)cc(OC)c1OC -14.1%
C=CCNC(=S)NNC(=O)c1ccc(Br)o1 -14.9%
CC(=O)Nc1ccc(S(=O)(=O)Nc2nc3n(n2)C(c2ccccc2)CC(=O)N3)cc1 (centres undefined) -6.58%
O=S(=O)(NCCc1ccncc1)c1ccccc1 -10.2%
O=C(O)c1cccc(S(=O)(=O)NCCO)c1 -3.87%
CN1CCN(c2ccc(S(=O)(=O)N3CCCCC3)cc2NC(=O)Cc2ccccc2F)CC1 3.83%
O=C1CC(c2cccc(Cl)c2)CC(O)=C1C=Nc1ccccc1 (centres undefined) -9.88%
C/C(=C\C(=O)c1ccc(Br)cc1)N1CCCCC1 -21.6%
Cc1ccc(-c2cn3cc([N+](=O)[O-])ccc3n2)cc1 -11.8%
CCc1ccc(C2N3CC4([N+](=O)[O-])CN2CC([N+](=O)[O-])(C3)C4(C)C)cc1 (centres undefined) 2.32%
COc1cccc(NC(=O)c2nn(C34CC5CC(CC(C5)C3)C4)cc2[N+](=O)[O-])c1 -4.79%

Potency, active:
CCOC(=O)C1Sc2[nH]c(=O)sc2C(c2ccc(Cl)cc2)C1C(=O)OCC (centres undefined) 3.98 µM
Cn1cnc([N+](=O)[O-])c1Sc1ccccc1 15.8 µM
O=c1c(O)c(Br)ccc2c(Br)c(O)c(O)c(O)c12 15.8 µM
CCN(CC)S(=O)(=O)c1cccc(-c2n[nH]c(=S)n2/N=C/c2ccc(C(=O)OC)cc2)c1 6.31 µM
O=C(Nc1ccccc1)c1nnsc1S(=O)(=O)c1ccc(Cl)cc1 11.2 µM
CCCCCCC(=O)N(O)C1CC(=O)N(c2ccccc2)C1=O (centres undefined) 15.8 µM
O=C1CCCC(O)=C1N=Nc1ccc2ncsc2c1 31.6 µM
CC1CCCCC1NC(=O)CSc1nnc(N)s1 (centres undefined) 17.8 µM
CN(c1ccc(C(=O)N2CCc3ccccc3C2)cc1)S(C)(=O)=O 14.1 µM
O=[N+]([O-])c1ccccc1/C=N/n1c(COc2ccccc2)n[nH]c1=S 7.08 µM
CCCCNC(=O)c1ccccc1NC(=O)c1ccccc1N(C)S(C)(=O)=O 25.1 µM
Cc1ccc2sc(NNC(=O)c3ccc4c(c3)OCCO4)nc2c1C 11.2 µM
